Source: PubChem BioAssay (National Center for Advancing Translational Sciences (NCATS))
The list is not random: actives were taken first. Their share in the collection is about 2.5%.
Cruzain noTriton: inhibitors of Trypanosoma cruzi cruzain without detergent; P25779; purified cruzain, Z-FR-AMC fluorescence, no detergent; Potency, µM, for inactives: max response, negative = inhibition, usual class: inhibitors; 2.3% of 200,000 active;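 further: plate controls were enzyme without inhibitor for no effect and buffer without enzyme for full effect; nearly all actives have a fitted effect of over 40% in size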
Target sequence (P25779 123-467 limits assumed): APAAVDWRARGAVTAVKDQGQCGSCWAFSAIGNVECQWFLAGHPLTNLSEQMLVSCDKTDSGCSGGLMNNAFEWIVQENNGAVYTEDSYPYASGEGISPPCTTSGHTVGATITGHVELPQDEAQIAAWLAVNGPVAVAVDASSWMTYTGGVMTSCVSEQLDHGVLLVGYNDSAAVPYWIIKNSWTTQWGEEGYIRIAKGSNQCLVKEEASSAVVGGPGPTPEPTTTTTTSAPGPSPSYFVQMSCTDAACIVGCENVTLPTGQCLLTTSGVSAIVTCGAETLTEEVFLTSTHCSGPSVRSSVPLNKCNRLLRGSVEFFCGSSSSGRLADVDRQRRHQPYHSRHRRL
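Purified cruzain at 1.5 nM, pre-incubated 15 min with compound at room temperature in 100 mM sodium acetate pH 5.5, 5 mM DTT, 0.00005% Triton X-100. Reaction started with 2 uM Z-FR-AMC; AMC fluorescence increase over 60 s gives rate.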
Cruzain Triton: inhibitors of Trypanosoma cruzi cruzain with detergent; Potency, µM, inactives show max response, negative = inhibition, hits mostly inhibitors; purified cruzain, Z-FR-AMC fluorescence, 0.01% Triton; P25779; 0.43% of 200,000 active; AID 1478;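 further: plate controls were neutral wells for no effect and buffer without enzyme for full effect; nearly all actives have a fitted effect of over 40% in size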
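Detergent-containing run (0.01% Triton X-100) in acetate buffer pH 5.5 with 5 mM DTT: enzyme at 1.5 nM final, 15 min compound preincubation at room temperature, then 2 uM Z-FR-AMC substrate. Activity taken as 60 s fluorescence increase at 360/450 nm.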
An asterisk follows results filed as active; ? = inconclusive. The call rests on the fitted dose curve; in most records, active means well fitted curve in the direction sought with a large enough effect; inconclusive means small, poorly fitted or top-dose-only effect, or another doubt; inactive means no such curve, though single readings can be large; an effect the other way counts as inactive or inconclusive. Potency means the concentration at half of the fitted maximal effect.

SMILES	Cruzain noTriton	Cruzain Triton
COc1ccc(/C=N/OC/C(O)=C(\C#N)c2nc3ccccc3[nH]2)cc1OC	-6%	-5%
COc1ccc(Br)cc1C1Sc2ccccc2NC2=C1C(=O)c1ccccc12 (stereo unspecified)	16µM*	-2%
COc1ccc(-c2cc3ccccc3c(=O)o2)cc1	23%	0%
Cc1cc(-c2csc(N)n2)c(C)n1C	?	-30%
CCN(CC)CCC[C@H](C)Nc1c2ccc(Cl)cc2nc2ccc(OC)cc12	-6%	-4%
CCOc1ccc2nc(SCC(=O)N3c4ccccc4Sc4ccccc43)c(C#N)cc2c1	4µM*	-1%
COc1cccc(CS(=O)(=O)c2nnnn2-c2ccccc2)c1	4%	4%
COc1ccc(CCNC(=O)c2nc(SCc3ccccc3F)ncc2Cl)cc1OC	17%	1%
O=C(NC(=S)Nc1ccc(N2CCOCC2)c(Cl)c1)c1cncc(Br)c1	-9%	-4%
Cc1ccc(C2c3[nH]c4ccccc4c3CCN2C(=O)Nc2ccc(C)c(C)c2)cc1 (stereo unspecified)	?	1%
c1ccc(CCc2cccnc2)nc1	-4%	-1%
CC(=O)c1c(N2CCN(Cc3ccccc3)CC2)[nH]c(-c2ccccc2)nc1=S	10µM*	-11%
CC(=O)c1ccc(NC(=O)COC(=O)c2c3c(nc4ccccc24)/C(=C\c2cccs2)CCC3)cc1	7.9µM*	5%
Cc1ccc(OCc2ccc(C(=O)Nc3nccs3)o2)cc1C	1%	-1%
COc1ccc(NC(=O)/C(C#N)=C/c2cc(C)n(-c3ccc(F)cc3)c2C)cc1	-15%	0%
COc1cc(OC)cc(C(=O)NC(=S)Nc2cc3oc4ccccc4c3cc2OC)c1	4µM*	-5%
Cc1cn(C2OC(COC(=O)c3ccccc3)C(OC(=O)c3ccccc3)C2OC(=O)c2ccccc2)c(=O)[nH]c1=O (stereo unspecified)	?	-1%
COc1ccc(NC(=O)C(NC(=O)C2CCC(C)CC2)C(C)C)cc1 (stereo unspecified)	5%	-1%
CC1=C(C(=O)Nc2ccccc2)C(c2ccco2)C(C#N)=C(SCc2ccccc2)N1 (stereo unspecified)	20µM*	-5%
CN1C(=O)c2ccccc2Sc2ccc(NC(=O)N3CCN(c4ccc(F)cc4)CC3)cc21	?	-7%
CCCCN1CSC(=S)N(Cc2ccccc2)C1	-6%	4%
Nc1cccc2cc(S(=O)(=O)Nc3ccc(C(=O)O)cc3)ccc12	-1%	0%
COc1ccc2nc(NC(=O)CSc3nc4ccccc4o3)sc2c1	-18%	5%
Cc1cc(C(=O)CSc2nnnn2-c2ccc(O)cc2)c(C)n1Cc1ccc2c(c1)OCO2	16µM*	0%
Cc1c(CC(=O)NCCc2ccccc2)c(=O)oc2c(C)c3occ(C(C)(C)C)c3cc12	-9%	-3%
SMILES	Cruzain noTriton	Cruzain Triton
COc1cccc(Cn2c(=O)c(-c3cccs3)nc3cnc(OC)nc32)c1	12%	3%
O=C(Nc1ccc(NC(=O)c2cccs2)cc1)c1ccc(Br)o1	25µM*	5%
Cc1cccc(CCNC(=O)c2cc3c(s2)-c2c(C)cccc2OC3)c1	-27%	?
Oc1c(C=C2N=c3ccccc3=N2)sc(=S)n1C1CCCC1	20µM*	-5%
CCOc1ccc2nc(NC(=O)CS(=O)(=O)c3ccc(Cl)cc3)sc2c1	5µM*	-10%
Cc1ccc(Cn2ccc(NC(=O)c3cc(-c4ccc(Cl)cc4)on3)n2)cc1	1%	-3%
CCc1cccc(CC)c1NC(=O)c1c(C)oc2ccc(O)c(CN3CCN(C)CC3)c12	-5%	-2%
CCNC(=O)c1ccc(NS(=O)(=O)c2ccccc2)cc1	-6%	4%
COc1ccccc1-c1cn(S(=O)(=O)c2ccc(C)cc2)nc1N	10µM*	-3%
CNS(=O)(=O)c1cccc(C(=O)OCc2csc(-c3ccccc3)n2)c1	-3%	-7%
Cc1ccc(CN2C(=O)C(=O)c3cc(Br)cc(C)c32)cc1	-29%	-3%
O=c1[nH]c(SCc2ccc(F)cc2)nc2c1cnn2-c1ccc(F)cc1	16µM*	2%
Cc1ccc(S(=O)(=O)N2CCc3cc(C(=O)Nc4c(C)cccc4C(C)C)ccc32)cc1	?	-1%
Cc1ccc(-c2nnc(Nc3cccc(Br)c3)c3ccccc23)cc1S(=O)(=O)N1CCCCC1	6.3µM*	-3%
O=C(Oc1ccc2ccccc2c1)c1cncc(Br)c1	?	3%
C/C(=N\NC(=O)c1ccc(Cl)cc1)c1ccc(Br)s1	?	5%
Cc1cc(N)c2cc(OCCOc3ccc4nc(C)cc(N)c4c3)ccc2n1	-2%	-6%
Cc1ccccc1NCc1ccc(O)c2ncccc12	6%	-6%
O=C(COC(=O)c1c2c(nc3ccccc13)/C(=C\c1cccs1)CCC2)Nc1ccccc1	10µM*	0%
Cc1cc(C(F)(F)F)nn1CC(=O)Nc1cccnc1	-6%	1%
Cc1ccccc1NC(=S)NC(=O)c1cc(-c2ccccc2)nc2ccccc12	?	0%
O=C(CN1C(=O)c2ccccc2C1=O)Nc1ccc2c(c1)OCO2	-15%	1%
COc1cc(CN(C(=O)COc2ccc(Cl)cc2)c2ccccn2)cc(OC)c1OC	?	-5%
COc1ccc(-c2nnc3sc(-c4ccccc4OC)nn23)cc1	?	0%
Cc1ccc2c(CNCCc3ccco3)c(C(=O)O)n(Cc3ccc(F)cc3)c2c1	?	-5%
SMILES	Cruzain noTriton	Cruzain Triton
CCc1nn(CC(=O)NCCc2ccc(Cl)cc2)c(=O)c2cc3c(OC)cccc3n12	5%	-1%
COc1cc(/C=C(/C#N)c2nc(-c3cc4ccccc4oc3=O)cs2)ccc1O	12%	0%
COc1ccc2nc(SCC(=O)N3CCCCCC3)c(C#N)cc2c1	-2%	-4%
CCC1=C(C[C@H]2NCCc3cc(OC)c(OC)cc32)C[C@H]2c3ccccc3CCN2C1	-6%	-1%
COc1ccc(N2CCN(C(=O)c3sc4nc5n(c(=O)c4c3C)CCC5)CC2)cc1	2%	-6%
CC(C)[C@H](NC(=O)OCc1ccccc1)C(=O)NCc1ccccc1	-10%	-3%
COc1ccccc1CNc1nccn(-c2ccccc2)c1=O	-22%	-14%
N#C/C(=C\N1CCN(Cc2ccc3c(c2)OCO3)CC1)c1nc2ccccc2s1	32µM*	-4%
Cc1ccccc1CNC(=O)c1cccc(NC(=O)N2CCSc3ncccc32)c1	-25%	-21%
CCN(CC)CCNC(=O)c1ccc2c(=O)n3nc(Nc4cccc(Cl)c4C)sc3nc2c1	3%	-2%
Cc1ccc(-n2nc3c(c2NC(=O)/C=C\c2ccc4c(c2)OCO4)CSC3)c(C)c1	25µM*	-6%
COc1cc(SC#N)ccc1N=Cc1c(C)[nH]n(-c2cccc3ccccc23)c1=O	25µM*	-5%
Cc1cccc(-c2cc(C(=O)Nc3ccc4c(c3)OCCO4)c3ccccc3n2)c1	32µM*	2%
C[C@H](NC(=O)[C@@H]1C[C@H]1[C@@H](NC(=O)OCc1ccccc1)c1ccccc1)c1ccccc1	16µM*	1%
CC(C)n1cc(/C=N\NC(=O)c2cc3c(ccc4ccccc43)o2)c2ccccc21	5µM*	-19%
COc1ccc(-c2cn3cccnc3n2)cc1NC(=O)Nc1cc(C)ccc1C	?	-4%
